PubChem BioAssay (NCI)
This is part of a sample that, as a whole, favours compounds with a hit. Of some 83,000 tested, about 20% had one in any assay.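 48-hour exposure, single concentration, 96-well plates; percent growth endpoint where 0 means no net growth. Active: below 10.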 Values without a mark were called inactive. Activity calls are given as the source filed them.

Test system: TK-10 renal
Experiment: NCI-60 one-dose screen, 48 h (100 = growth as untreated, 0 = no growth, -100 = all killed)
Details: 10 µM unless noted

SMILES | growth
COc1ccc(-c2nc(N=Nc3c(O)[nH]c4ccccc34)nc(N3CCOCC3)c2C#N)cc1 | 71.5%
COc1cc2nc(-c3ccc(C(F)(F)F)cc3)cc(OCCN3CCCC3)c2cc1OC | 92.9%
NC(=S)N/N=C(/c1ccccc1)c1ccccc1N | 103%
C=C(C)[C@@H]1CC[C@]2(C=O)CC[C@]3(C)[C@H](CC[C@@H]4[C@@]5(C)CCCNC(C)(C)[C@@H]5CC[C@]43C)[C@@H]12 | 88.2%
CCCNC(=O)Oc1ccc(/C(=C(\C)c2ccccc2)c2ccc(OCCN3CCCCC3)cc2)cc1 | 90.2%
CCOC(=O)Oc1c(OC)cc(C(=O)O[C@@H]2C[C@@H]3CN4CCc5c([nH]c6cc(OC)ccc56)[C@H]4C[C@@H]3[C@H](C(=O)OC)[C@H]2OC)cc1OC | 99.7%
COc1ccc(OC)c(/C=C/[C@H]2O[C@@H](C)[C@H](O)[C@@H]2O)c1 | 95.7%
CCC(=O)c1ccc(O)c(OC)c1 | 99.2%
Clc1cc(Cl)cc(N2N=C(c3cccc(Nc4ccncc4)c3)CC2c2ccccc2)c1 (stereo not drawn) | 89.9%
Fc1cc(C2=NNC(c3ccc[nH]3)C2)ccc1-n1ccc(C(F)(F)F)n1 (stereo not drawn) | 117%
Clc1nc(Nc2ccccc2)nc(Nc2ccccc2)n1 | 122%
Cn1c(=O)c2[nH]c(CCCc3nc4c([nH]3)c(=O)n(C)c(=O)n4C)nc2n(C)c1=O | 118%
C=C1C(=O)O[C@H]2[C@H]1CC/C(COC(=O)NCCc1c[nH]c3ccc(Cl)cc13)=C\CC[C@@]1(C)O[C@@H]21 | -97.2% (active)
Cc1[nH]c(C(=O)Nc2ccccc2OCc2cccc(C(=O)NCCN)c2)c(Cl)c1Cl | 138%
COc1cc2oc(-c3cccc(C(=O)Nc4ccc(Cl)cc4)c3)cc(=O)c2c(OC)c1OC | 38.6%
O=C(Nc1nc2ccc(S(=O)(=O)Nc3ccc(C4(C(F)(F)F)CC4)cc3)cc2[nH]1)c1cnccn1 | 65.9%
CCCCCCCCCCN=C(N)N=C(N)N | 40.8%
CC(C)NC(=O)N1C(=O)CCC1NNC(=O)c1ccc([N+](=O)[O-])cc1 (stereo not drawn) | 101%
N#Cc1cc(-c2nc3ccccc3s2)c(=O)n(NS(=O)(=O)c2ccc(Cl)cc2)c1N | 139%

SMILES | growth
O=C1c2ccccc2-c2c1c1c(NCCCO)nc3ccccc3c1n2Cc1ccccc1 | -20.2% (active)
COC(=O)N[C@H]1CCc2cc(OC)c(OC)c(OC)c2-c2ccc(SC)c(=O)cc21 | 47%
COc1nccnn1 | 93.3%
Cc1ccc(C(=O)Nc2ccccc2C(=O)N/N=C(\c2ccccc2)c2ccccn2)cc1 | 47.2%
CCCCN(CCCC)CCc1c(C)cc(C)c(CCN(CCCC)CCCC)c1O | 37.4%
Nc1cc(N)c2cccnc2c1O | 86%
CN1CCCC1=Nc1ccccc1 | 107%
COc1ccc(CNC(=O)COc2ccc(/C=N/Nc3nc4ccccc4s3)cc2)cc1 | 86.9%
O=C1OC(=O)C2C1CC=CC2c1ccccc1 (stereo not drawn) | 102%
COc1ccc(CC(C)=C(c2ccc(OCCN(C)C)cc2)c2ccc(OCCN(C)C)cc2)cc1 | 99.6%
O=C(N=Nc1c(O)[nH]c2ccc(F)cc12)c1cc2ccccc2[nH]1 | 106%
O=S(=O)(NCCNc1nccc(-c2c(-c3cccc(F)c3)nc3occn23)n1)c1cccc2ccccc12 | 47.1%
O=S(=O)(c1ccc(N/N=C\c2ccccc2)cc1)c1ccc(N/N=C/c2ccccc2)cc1 | 59.4%
CCOc1ccc(/C=N/Nc2cc(C)nc3ccc(Cl)cc23)cc1 | 121%
CC(C)Cc1ccc(C(C)C(=O)NCc2c[nH]c3ccc(Cl)cc23)cc1 (stereo not drawn) | 107%
COc1ccccc1OCC(=O)N1CCCCCC1 | 96.1%
Nc1nc(SN=Nc2ccc(S(N)(=O)=O)cc2)c2[nH]cnc2n1 | -9.94% (active)
COc1ccc(C2CC(n3nnnc3-c3ccccc3)=NN2)cc1 (stereo not drawn) | 82.6%
CC(c1ccccc1)n1ccnc1CO (stereo not drawn) | 88.2%
